Hit rate of the full screen: of about 360,000 compounds, about 5,000 (1.4%) were called active.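 The calls were made as follows: active = inhibition of 50% or more, scaled per plate between neutral and stimulator controls; inactive = the rest.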 The entries come from a sample that favours actives as a whole.

The nature of the assay: mitochondrial permeability transition pore inhibitors, primary screen, biochemical, isolated mouse mitochondria, absorbance (AID 602449).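 Also: 0% = DMSO wells given calcium and 100% = 1 mM EGTA wells.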 The following applies: Ca2+ swelling absorbance, 30 min, at 10 µM, stronger effect = higher value.
By inhibition is commonly meant the relative decrease from the control value, in per cent. As for `COc1cccc(/C=C(/CC(=O)Nc2ccc(N3CCOCC3)cc2)c2nc3ccccc3s2)c1`, the inhibition is -0.3% (inactive).

For the compound `COc1cccc(NC(=O)COc2cc(C)cc3oc(=O)cc(C)c23)c1`, the inhibition is 0.4% (inactive).

For the compound `O=C(Nc1cccc(Cl)c1)c1cncn1-c1ccc(F)cc1`, the inhibition was -1.7% (inactive).

With `CCCCCc1c(-c2ccc(OC)c(OC)c2)ncn1CCc1ccccc1OC`, the inhibition is 5.6% (inactive).

Take `COC(=O)C1CC2=C(CC(C)(C)CC2=O)N(c2ccccc2)C1=O` (stereo not drawn): the inhibition was -0.8% (inactive).

As to `Cc1nn(Cc2ccccc2)c2c1C(c1ccccc1)C(C#N)=C(N)O2` (stereo not drawn), the inhibition is 81.3% (active).

With `CCOC(=O)N1CCN(C(=O)C2CCN(c3ncnc4c3sc3cccc(F)c34)CC2)CC1`, the inhibition is 50% (active).

`COc1ccc(S(=O)(=O)Nc2ccc3oc(C)c(C(C)=O)c3c2)cc1`: the inhibition is 93.4% (active).

As to `COc1ccc(C)cc1NC(=S)Nc1ccccc1SC`, the inhibition was 0.6% (inactive).

`COc1ccc(NC(=S)Nc2ccc(S(N)(=O)=O)cc2)c(C)c1`: the inhibition was -2.1% (inactive).

Consider `COc1cc(NC(=S)NCc2ccc(S(N)(=O)=O)cc2)cc(OC)c1`, for which the inhibition is -1% (inactive).

Take `Cc1cc(F)ccc1N1CCC(N2CCN(C)C(CCO)C2)CC1` (stereo not drawn): the inhibition is 0% (inactive).

Regarding `NC(=O)C1CCN(C(=O)c2ccc(C(F)(F)F)cc2)CC1`, the inhibition was -3.2% (inactive).

Consider `CCOC(=O)c1cnc(Nc2nc3ccccc3o2)nc1CSC(=S)N1CCCCC1`, for which the inhibition is 1.4% (inactive).

Consider `O=C(NC1(C(F)(F)F)NC(=O)N(Cc2cccnc2)C1=O)c1ccccc1Cl` (stereo not drawn), for which the inhibition is 1% (inactive).

For `COc1ccc(NS(=O)(=O)c2cc(NC(=O)C3CCCCC3)ccc2N2CCOCC2)cc1`, the inhibition is -0.4% (inactive).

`O=C(Nc1ccc(N2C(=O)c3cccc4cccc(c34)C2=O)cc1)c1ccc(N2CCCCC2)c([N+](=O)[O-])c1`: the inhibition is 1.1% (inactive).

For `COc1ccc(CN(Cc2ccco2)S(=O)(=O)c2ccc(S(=O)(=O)N3CCCC3)cc2)cc1`, the inhibition is 11.4% (inactive).

On to `O=C(c1ccc(Br)o1)N(c1ccccn1)C1CCCCC1`, for which the inhibition was 8.3% (inactive).

For `O=C(c1ccncc1)N1CCN(S(=O)(=O)c2cc(C(F)(F)F)cc(C(F)(F)F)c2)CC1`, the inhibition was 106% (active).

As for `COc1ccc(Cl)cc1C(=O)NNC(=S)NC1CCCC1`, the inhibition is -0.5% (inactive).

Take `CCNS(=O)(=O)c1ccc(NC(=O)Nc2cccc(C(F)(F)F)c2)cc1`: the inhibition is 93.6% (active).

As to `O=c1c2ccccc2nc2n1C(CSCc1cccc(C(F)(F)F)c1)CS2` (stereo not drawn), the inhibition is 54% (active).

Consider `O=C(Nc1nnc(S(=O)(=O)N2CCCCCC2)s1)c1cccc(Br)c1`, for which the inhibition was 79.7% (active).

Turning to `OC[C@@H]1CN(Cc2ccc(-c3ccccc3)cc2)C[C@H](n2cnc3c(NC4CCCC4)ncnc32)O1`, the inhibition is 17.2% (inactive).

Consider `O=C(NCc1cn2ccsc2n1)Nc1cccc(Cl)c1`, for which the inhibition was -1.5% (inactive).

Regarding `CCCC(C)C(=O)OCC(=O)Nc1c(Br)cc(C)cc1Br` (stereo not drawn), the inhibition is -0.2% (inactive).

Take `CN(C)c1nc2n(c(=O)n1)CCO2`: the inhibition is -0.8% (inactive).

The record behind these values is PubChem BioAssay AID602449 (Sanford-Burnham Center for Chemical Genomics, 2012).
